Measurements as given in PubChem BioAssay (EPA / NIEHS).
Several values for one entry are separate records, joined by “and”; a condition that tells them apart may be missing. Identical values can stand only once. The source holds several records for some structures; these can differ, active in one and inactive in another. Activity calls are given as the source filed them. The calls were made as follows: active = hit-call score of the fitted dose curve at least 0.9, where 1 is the maximum; inactive = score below 0.9.

How the values were obtained:
[1] = read-out: Interleukin-8 (IL8), CXCL8 (gene 3576); experiment: BSK_MyoF_IL8: BioMAP Diversity Plus: MyoF Assay for Interleukin-8 (IL8) Biomarker Activity (AID 2284261); details: primary human lung fibroblasts
Summary of the method: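 Human lung fibroblast (MyoF system) cultures dosed for 24 h, then IL-8 measured by ELISA. Response taken relative to DMSO; parallel SRB total-protein staining for cytotoxicity.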

CD90, THY1 (gene 7070) = experiment: BSK_BF4T_CD90: BioMAP Diversity Plus: BF4T Assay for CD90 Biomarker Activity (AID 2284262); details: primary human bronchial epithelial cells with fibroblasts
Summary of the method: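 CD90 levels by ELISA after 24 h treatment of human bronchial epithelial cell/dermal fibroblast cultures, analysed versus DMSO. Overt cytotoxicity checked in parallel cultures by sulforhodamine B staining.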

[2] = read-out: Interleukin-8 (IL8), CXCL8 (gene 3576); experiment: BSK_BF4T_IL8: BioMAP Diversity Plus: BF4T Assay for Interleukin-8 (IL8) Biomarker Activity (AID 2284263); details: primary human bronchial epithelial cells with fibroblasts
Summary of the method: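 Human bronchial epithelial cells with dermal fibroblasts co-culture; IL-8 measured by ELISA 24 hours after dosing, fitted vs DMSO. Cytotoxicity tracked in parallel cultures by SRB total-protein staining.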

[3] = read-out: Interleukin-1 alpha (IL1a), IL1A (gene 3552); experiment: BSK_BF4T_IL1a: BioMAP Diversity Plus: BF4T Assay for Interleukin-1 alpha (IL1a) Biomarker Activity (AID 2284264); details: primary human bronchial epithelial cells with fibroblasts
Summary of the method: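 ELISA read-out of IL-1α from bronchial epithelial cell/dermal fibroblast co-cultures 24 h after compound addition. Increases scored against DMSO negative control. Cytotoxicity monitored by sulforhodamine B staining of parallel cultures.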

Decorin, DCN (gene 1634) = experiment: BSK_MyoF_Decorin: BioMAP Diversity Plus: MyoF Assay for Decorin Biomarker Activity (AID 2284265); details: primary human lung fibroblasts
Summary of the method: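 Human lung fibroblast cultures were dosed for 24 h, and decorin was then measured by ELISA. Parallel cultures were stained with sulforhodamine B for total protein as a cytotoxicity check. Gain of signal was fitted relative to DMSO.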

[4] = BSK_MyoF_SRB: Viability Assessment in the BioMAP Diversity Plus: MyoF Assay (AID 2284267); details: primary human lung fibroblasts;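 also: total protein by SRB absorbance in parallel cultures as cytotoxicity measure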
Summary of the method: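 Cytotoxicity read-out: after 10% TCA fixation, parallel human lung fibroblast cultures were stained with 0.1% SRB at 24 h post-dosing and read at 560 nm; DMSO served as baseline.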

[5] = read-out: Matrix Metallopeptidase 1 (MMP1), MMP1 (gene 4312); experiment: BSK_MyoF_MMP1: BioMAP Diversity Plus: MyoF Assay for Matrix Metallopeptidase 1 (MMP1) Biomarker Activity (AID 2284268); details: primary human lung fibroblasts
Summary of the method: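 Human lung fibroblast primary cells; MMP1 measured by ELISA 24 h after dosing, fitted in the positive direction relative to DMSO. Parallel SRB staining (0.1%, after 10% TCA fixation, 560 nm) assesses overt cytotoxicity.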

[6] = read-out: TIMP metallopeptidase inhibitor 1 (TIMP1), TIMP1 (gene 7076); experiment: BSK_MyoF_TIMP1: BioMAP Diversity Plus: MyoF Assay for TIMP metallopeptidase inhibitor 1 (TIMP1) Biomarker Activity (AID 2284269); details: primary human lung fibroblasts
Summary of the method: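 ELISA read-out of TIMP-1 from primary human lung fibroblast cultures 24 h after compound dosing; gain of signal relative to DMSO vehicle baseline defines activity.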

[7] = read-out: Matrix Metallopeptidase 1 (MMP1), MMP1 (gene 4312); experiment: BSK_BF4T_MMP1: BioMAP Diversity Plus: BF4T Assay for Matrix Metallopeptidase 1 (MMP1) Biomarker Activity (AID 2284270); details: primary human bronchial epithelial cells with fibroblasts
Summary of the method: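 MMP-1 quantified by ELISA in primary human bronchial epithelial/dermal fibroblast co-cultures, 24 hours post-dosing, with DMSO as baseline; parallel sulforhodamine B staining (560 nm) tracks overt cytotoxicity.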

[8] = read-out: Matrix Metallopeptidase 3 (MMP3), MMP3 (gene 4314); experiment: BSK_BF4T_MMP3: BioMAP Diversity Plus: BF4T Assay for Matrix Metallopeptidase 3 (MMP3) Biomarker Activity (AID 2284271); details: primary human bronchial epithelial cells with fibroblasts
Summary of the method: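 MMP-3 level read by ELISA after 24 h chemical exposure of bronchial epithelial cell/dermal fibroblast co-cultures, fitted upward relative to DMSO. Parallel cultures stained with 0.1% SRB after TCA fixation gauge overt cytotoxicity.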

[9] = read-out: Tissue plasminogen activator (tPA), PLAT (gene 5327); experiment: BSK_BF4T_tPA: BioMAP Diversity Plus: BF4T Assay for Tissue plasminogen activator (tPA) Biomarker Activity (AID 2284272); details: primary human bronchial epithelial cells with fibroblasts
Summary of the method: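 tPA level quantified by ELISA at 24 h post-treatment in bronchial epithelial/dermal fibroblast co-cultures, gain of signal scored against DMSO baseline. Parallel cultures stained with 0.1% SRB (560 nm) to flag overt cytotoxicity.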

[10] = read-out: Plasminogen Activator Inhibitor-1 (PAI1), SERPINE1 (gene 5054); experiment: BSK_BF4T_PAI1: BioMAP Diversity Plus: BF4T Assay for Plasminogen Activator Inhibitor-1 (PAI1) Biomarker Activity (AID 2284273); details: primary human bronchial epithelial cells with fibroblasts
Summary of the method: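 PAI-1 levels quantified by ELISA 24 h post-dosing in bronchial epithelial cell plus dermal fibroblast cultures. Signal gain referenced to DMSO baseline. Sulforhodamine B total-protein staining of parallel wells checked cytotoxicity.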

[11] = BSK_BF4T_SRB: Viability Assessment in the BioMAP Diversity Plus: BF4T Assay (AID 2284274); details: primary human bronchial epithelial cells with fibroblasts
Summary of the method: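 Cytotoxicity measured as total protein: cells fixed with 10% TCA, stained with 0.1% SRB, read at 560 nm. Bronchial epithelial/dermal fibroblast co-culture, 24 h after dosing, with positive-direction fitting relative to DMSO.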

[12] = read-out: urokinase Plasminogen Activator (uPA), PLAU (gene 5328); experiment: BSK_BF4T_uPA: BioMAP Diversity Plus: BF4T Assay for urokinase Plasminogen Activator (uPA) Biomarker Activity (AID 2284275); details: primary human bronchial epithelial cells with fibroblasts
Summary of the method: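 uPA levels measured by ELISA at 24 hours in BF4T cultures (bronchial epithelial cells plus dermal fibroblasts) and compared with DMSO; cytotoxicity tracked in parallel cultures by sulforhodamine B staining.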

[13] = read-out: Matrix Metallopeptidase 9 (MMP9), MMP9 (gene 4318); experiment: BSK_BF4T_MMP9: BioMAP Diversity Plus: BF4T Assay for Matrix Metallopeptidase 9 (MMP9) Biomarker Activity (AID 2284276); details: primary human bronchial epithelial cells with fibroblasts
Summary of the method: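 MMP-9 levels were measured by ELISA after 24 h exposure of bronchial epithelial cell/dermal fibroblast co-cultures, with DMSO as baseline. Parallel cultures were stained with 0.1% SRB after TCA fixation, read at 560 nm, to flag overt cytotoxicity.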

[14] = read-out: Interleukin-8 (IL8), CXCL8 (gene 3576); experiment: BSK_IMphg_IL8: BioMAP Diversity Plus: IMphg Assay for Interleukin-8 (IL8) Biomarker Activity (AID 2284277); details: primary human endothelial cells with macrophages
Summary of the method: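 IL-8 levels were measured by ELISA 24 h after dosing in primary human venular endothelial cell–macrophage cultures, referenced to DMSO; parallel SRB staining monitored overt cytotoxicity.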

[15] = read-out: Intercellular Adhesion Molecule 1 (ICAM1), ICAM1 (gene 3383); experiment: BSK_BE3C_ICAM1: BioMAP Diversity Plus: BE3C Assay for Intercellular Adhesion Molecule 1 (ICAM1) Biomarker Activity (AID 2284278); details: primary human bronchial epithelial cells
Summary of the method: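 ICAM-1 quantified by ELISA and fitted against DMSO baseline, 24 h post-dosing in BE3C cultures of primary human lung bronchial epithelial cells. Cytotoxicity checked in parallel cultures by total protein SRB staining.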

[16] = read-out: Interferon-inducible T-cell alpha chemoattractant (ITAC), CXCL11 (gene 6373); experiment: BSK_BE3C_ITAC: BioMAP Diversity Plus: BE3C Assay for Interferon-inducible T-cell alpha chemoattractant (ITAC) Biomarker Activity (AID 2284279); details: primary human bronchial epithelial cells
Summary of the method: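 ELISA read-out of I-TAC after 24 h chemical dosing of human lung primary bronchial epithelial cells; gain-of-signal fit vs DMSO baseline. Parallel SRB total-protein staining (0.1% SRB, 10% TCA fixation, 560 nm) assessed cytotoxicity.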

[17] = read-out: Interleukin-8 (IL8), CXCL8 (gene 3576); experiment: BSK_BE3C_IL8: BioMAP Diversity Plus: BE3C Assay for Interleukin-8 (IL8) Biomarker Activity (AID 2284280); details: primary human bronchial epithelial cells
Summary of the method: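 Primary human bronchial epithelial cells (BE3C system) were exposed to test chemical for 24 h, and IL-8 levels were then measured by ELISA. Activity was fitted in the positive (gain-of-signal) direction against a DMSO negative-control baseline.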

KRT18 (gene 3875) = experiment: BSK_BF4T_Keratin818: BioMAP Diversity Plus: BF4T Assay for Keratin 818 Biomarker Activity (AID 2284266); details: primary human bronchial epithelial cells with fibroblasts
Summary of the method: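 Keratin 8/18 levels quantified by ELISA after 24 h chemical treatment of bronchial epithelial cell/dermal fibroblast co-cultures, fitted in positive direction relative to DMSO. Parallel SRB staining tracks overt cytotoxicity.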

Measured: AC50

FC(F)(F)C(F)(F)C(F)(F)CI
inactive: [1] | CD90, THY1 (gene 7070) | [2] | [3] | Decorin, DCN (gene 1634) | [4] | [5] | [6] | [7] | [8] | [9] | [10] | [11] | [12] | [13] | [14] | [15] | [16] | [17]

O=C(O)C(F)(F)C(F)(F)C(F)(F)C(F)(F)C(F)(F)C(F)(F)C(F)(F)C(F)(F)C(F)(F)C(F)(F)C(F)(F)C(F)(F)C(F)(F)F
active: [8] 1.68 µM | [16] 25.9 nM
inactive: [1] | CD90, THY1 (gene 7070) | [2] | [3] | Decorin, DCN (gene 1634) | KRT18 (gene 3875) | [4] | [5] | [6] | [7] | [8] | [9] | [10] | [11] | [12] | [13] | [14] | [15] | [16] | [17]

O=C(O)C(F)(F)C(F)(F)C(F)(F)C(F)(F)C(F)(F)C(F)(F)C(F)(F)C(F)(F)C(F)(F)C(F)F
inactive: [1] | [2] | Decorin, DCN (gene 1634) | [5] | [6] | [7] | [8] | [14] | [17]
active: CD90, THY1 (gene 7070) 17.3 µM and 1.67 µM | [3] 38.8 µM and 20.5 µM | [4] 21.3 µM and 21.9 µM | [6] 50.9 µM | [7] 49.7 µM | [8] 30 µM | [9] 9.23 µM and 5.95 µM | [11] 41.7 µM and 40.8 µM | [12] 41.3 µM and 17.5 µM | [13] 21.4 µM and 15.7 µM | [15] 20.3 µM and 21.1 µM | [16] 9.92 µM and 11.3 µM
